# According to the supplement of paper PMC6411743:
# ± gives the standard deviation of the averaged measurements. Targets with the largest changes are over-represented here; the source holds about 6,500 in all.
# Compound: Nc1ncnc2c1ncn2[C@@H]1O[C@H](COP(=O)(O)OP(=O)(O)OP(=O)(O)O)[C@@H](O)[C@H]1O [adenosine triphosphate]
# Experiment: NP40-soluble protein abundance relative to vehicle (solubility fold change) (ratio); higher = more soluble protein in presence of ATP
# How it was run: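 Across three independent experiments, values are fold changes against the detergent-processed vehicle for each replicate, based on vsn-normalised intensities. The samples were Jurkat crude lysate treated with eight concentrations (0.1 to 10 mM) for 10 min at room temperature and then 3 min at 37 °C. Lysate was solubilised with 0.8% NP40 and benzonase, ultracentrifuged, and the supernatant analysed by TMT-labelled LC-MS/MS.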
# UniProt Q14142, sequence (Q14142 whole entry): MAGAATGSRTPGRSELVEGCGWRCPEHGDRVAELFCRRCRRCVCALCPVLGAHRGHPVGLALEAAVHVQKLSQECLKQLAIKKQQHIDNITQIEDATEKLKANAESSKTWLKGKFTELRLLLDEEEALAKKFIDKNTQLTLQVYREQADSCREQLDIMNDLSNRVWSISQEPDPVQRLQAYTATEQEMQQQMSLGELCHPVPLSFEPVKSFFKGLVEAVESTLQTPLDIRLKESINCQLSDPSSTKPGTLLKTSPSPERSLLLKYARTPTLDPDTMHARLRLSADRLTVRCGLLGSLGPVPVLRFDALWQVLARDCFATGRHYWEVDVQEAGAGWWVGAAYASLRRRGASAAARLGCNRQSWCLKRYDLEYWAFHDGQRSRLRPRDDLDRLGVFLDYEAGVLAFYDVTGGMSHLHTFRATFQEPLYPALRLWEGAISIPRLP
# UniProt Q14011, sequence (Q14011 whole entry): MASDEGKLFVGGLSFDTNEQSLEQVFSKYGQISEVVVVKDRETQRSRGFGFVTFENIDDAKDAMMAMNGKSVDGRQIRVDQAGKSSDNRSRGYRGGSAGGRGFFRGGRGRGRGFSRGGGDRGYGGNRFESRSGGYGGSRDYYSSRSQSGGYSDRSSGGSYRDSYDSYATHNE
# UniProt Q15029, sequence (Q15029 whole entry): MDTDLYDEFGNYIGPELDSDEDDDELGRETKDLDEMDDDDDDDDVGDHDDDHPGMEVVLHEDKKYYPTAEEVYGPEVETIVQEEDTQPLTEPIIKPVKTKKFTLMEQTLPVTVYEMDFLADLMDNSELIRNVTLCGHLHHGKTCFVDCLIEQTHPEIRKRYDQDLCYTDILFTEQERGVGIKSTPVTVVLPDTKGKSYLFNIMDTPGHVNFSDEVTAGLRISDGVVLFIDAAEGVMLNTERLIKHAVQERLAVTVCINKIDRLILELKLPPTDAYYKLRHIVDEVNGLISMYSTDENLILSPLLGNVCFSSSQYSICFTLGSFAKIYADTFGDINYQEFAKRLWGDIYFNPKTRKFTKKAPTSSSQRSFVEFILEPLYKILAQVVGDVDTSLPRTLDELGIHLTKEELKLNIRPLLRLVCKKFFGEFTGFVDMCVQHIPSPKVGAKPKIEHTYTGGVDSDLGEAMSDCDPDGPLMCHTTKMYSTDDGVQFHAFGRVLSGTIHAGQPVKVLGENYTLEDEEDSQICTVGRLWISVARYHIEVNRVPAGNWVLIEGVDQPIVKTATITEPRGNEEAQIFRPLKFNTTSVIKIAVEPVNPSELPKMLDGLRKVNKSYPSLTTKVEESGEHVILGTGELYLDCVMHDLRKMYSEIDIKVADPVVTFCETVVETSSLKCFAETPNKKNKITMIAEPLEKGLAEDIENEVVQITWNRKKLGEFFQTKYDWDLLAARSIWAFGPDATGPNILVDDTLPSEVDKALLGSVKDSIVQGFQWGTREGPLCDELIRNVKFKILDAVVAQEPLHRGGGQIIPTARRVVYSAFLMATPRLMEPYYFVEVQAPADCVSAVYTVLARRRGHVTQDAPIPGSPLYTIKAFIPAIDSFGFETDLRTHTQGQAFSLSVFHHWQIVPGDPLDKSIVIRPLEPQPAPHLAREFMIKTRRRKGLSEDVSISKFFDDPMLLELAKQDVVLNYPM
# UniProt Q13523, sequence (Q13523 whole entry, looked up): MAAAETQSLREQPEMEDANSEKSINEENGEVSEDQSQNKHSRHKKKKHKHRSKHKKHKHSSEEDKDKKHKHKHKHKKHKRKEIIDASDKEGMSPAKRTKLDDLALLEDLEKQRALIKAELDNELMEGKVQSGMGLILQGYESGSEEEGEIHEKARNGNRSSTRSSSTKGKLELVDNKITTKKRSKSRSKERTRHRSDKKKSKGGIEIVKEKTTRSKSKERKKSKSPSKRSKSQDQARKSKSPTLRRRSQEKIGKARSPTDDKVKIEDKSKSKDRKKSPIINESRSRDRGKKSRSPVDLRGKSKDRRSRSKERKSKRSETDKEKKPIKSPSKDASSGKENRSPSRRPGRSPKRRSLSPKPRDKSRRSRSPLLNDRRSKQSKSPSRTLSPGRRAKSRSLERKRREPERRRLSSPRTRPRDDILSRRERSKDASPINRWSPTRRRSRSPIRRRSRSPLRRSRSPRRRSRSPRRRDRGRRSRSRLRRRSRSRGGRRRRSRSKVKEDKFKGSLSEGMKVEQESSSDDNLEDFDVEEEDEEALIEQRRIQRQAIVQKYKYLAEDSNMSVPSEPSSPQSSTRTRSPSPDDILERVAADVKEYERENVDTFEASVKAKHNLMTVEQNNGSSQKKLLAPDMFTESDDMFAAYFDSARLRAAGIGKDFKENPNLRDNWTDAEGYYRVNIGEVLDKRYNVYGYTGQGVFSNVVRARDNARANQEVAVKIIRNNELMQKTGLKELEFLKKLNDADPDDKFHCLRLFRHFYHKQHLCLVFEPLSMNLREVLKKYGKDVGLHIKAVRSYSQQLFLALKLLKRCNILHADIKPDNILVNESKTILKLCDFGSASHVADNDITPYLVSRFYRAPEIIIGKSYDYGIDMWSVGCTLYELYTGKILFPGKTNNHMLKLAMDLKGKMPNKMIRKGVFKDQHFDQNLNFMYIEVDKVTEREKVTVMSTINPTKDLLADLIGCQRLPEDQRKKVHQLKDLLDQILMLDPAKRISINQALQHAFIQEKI
# UniProt Q499Z4, sequence (Q499Z4 whole entry): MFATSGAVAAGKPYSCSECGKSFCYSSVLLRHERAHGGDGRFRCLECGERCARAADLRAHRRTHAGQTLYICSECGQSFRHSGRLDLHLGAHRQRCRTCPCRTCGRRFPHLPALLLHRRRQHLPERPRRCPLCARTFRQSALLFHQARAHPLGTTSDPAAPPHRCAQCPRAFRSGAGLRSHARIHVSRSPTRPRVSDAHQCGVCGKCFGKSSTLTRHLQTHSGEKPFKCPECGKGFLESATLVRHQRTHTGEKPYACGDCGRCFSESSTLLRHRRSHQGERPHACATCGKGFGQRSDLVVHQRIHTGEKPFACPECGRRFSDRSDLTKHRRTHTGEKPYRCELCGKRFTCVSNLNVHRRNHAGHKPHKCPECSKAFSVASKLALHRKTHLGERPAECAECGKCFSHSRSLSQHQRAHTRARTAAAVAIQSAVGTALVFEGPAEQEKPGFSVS
# UniProt Q86X83, sequence (Q86X83 whole entry): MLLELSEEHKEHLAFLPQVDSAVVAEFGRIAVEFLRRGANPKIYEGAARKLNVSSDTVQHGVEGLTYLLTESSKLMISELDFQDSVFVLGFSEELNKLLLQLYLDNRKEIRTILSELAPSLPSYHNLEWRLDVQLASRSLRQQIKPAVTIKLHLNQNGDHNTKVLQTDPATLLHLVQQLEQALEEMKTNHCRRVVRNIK
# UniProt Q3KQU3, sequence (Q3KQU3 whole entry): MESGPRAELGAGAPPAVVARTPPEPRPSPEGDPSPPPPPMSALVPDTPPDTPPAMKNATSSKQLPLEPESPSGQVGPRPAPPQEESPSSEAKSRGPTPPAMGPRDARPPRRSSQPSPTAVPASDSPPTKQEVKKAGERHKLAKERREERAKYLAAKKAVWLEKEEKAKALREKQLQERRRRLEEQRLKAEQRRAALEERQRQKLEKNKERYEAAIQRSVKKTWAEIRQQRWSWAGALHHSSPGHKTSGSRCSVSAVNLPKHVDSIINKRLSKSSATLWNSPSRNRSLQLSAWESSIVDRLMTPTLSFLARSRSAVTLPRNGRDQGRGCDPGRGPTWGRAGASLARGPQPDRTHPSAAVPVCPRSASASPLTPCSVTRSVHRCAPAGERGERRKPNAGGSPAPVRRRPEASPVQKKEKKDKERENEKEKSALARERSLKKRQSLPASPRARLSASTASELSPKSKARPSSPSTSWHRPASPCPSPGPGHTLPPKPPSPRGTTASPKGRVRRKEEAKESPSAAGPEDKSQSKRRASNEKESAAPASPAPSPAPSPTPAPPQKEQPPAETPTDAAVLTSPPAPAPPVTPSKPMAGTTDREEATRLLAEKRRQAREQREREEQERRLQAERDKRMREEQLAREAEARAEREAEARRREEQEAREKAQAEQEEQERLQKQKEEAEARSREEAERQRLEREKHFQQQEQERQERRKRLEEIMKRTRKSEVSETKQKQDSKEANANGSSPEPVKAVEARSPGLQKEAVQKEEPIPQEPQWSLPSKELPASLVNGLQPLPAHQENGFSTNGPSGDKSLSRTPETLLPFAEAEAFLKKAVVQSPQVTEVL
# UniProt Q86Y01, sequence (Q86Y01 whole entry): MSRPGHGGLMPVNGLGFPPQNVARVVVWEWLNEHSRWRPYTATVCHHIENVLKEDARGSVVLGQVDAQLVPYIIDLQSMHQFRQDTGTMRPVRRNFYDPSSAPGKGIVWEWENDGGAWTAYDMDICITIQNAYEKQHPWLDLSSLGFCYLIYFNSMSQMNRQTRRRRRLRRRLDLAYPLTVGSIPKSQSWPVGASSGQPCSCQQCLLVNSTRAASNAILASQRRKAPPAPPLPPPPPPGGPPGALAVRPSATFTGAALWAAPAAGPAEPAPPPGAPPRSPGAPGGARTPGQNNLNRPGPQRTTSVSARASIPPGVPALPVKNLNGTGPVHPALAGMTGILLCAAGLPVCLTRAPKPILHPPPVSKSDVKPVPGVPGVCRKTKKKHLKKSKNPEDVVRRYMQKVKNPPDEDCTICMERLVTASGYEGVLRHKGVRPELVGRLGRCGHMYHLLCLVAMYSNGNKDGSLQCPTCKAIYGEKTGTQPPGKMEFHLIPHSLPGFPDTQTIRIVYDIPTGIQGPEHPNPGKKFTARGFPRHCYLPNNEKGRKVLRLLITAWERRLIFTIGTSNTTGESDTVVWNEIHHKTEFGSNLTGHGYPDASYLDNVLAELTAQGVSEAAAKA
# UniProt Q16611, sequence (Q16611 whole entry): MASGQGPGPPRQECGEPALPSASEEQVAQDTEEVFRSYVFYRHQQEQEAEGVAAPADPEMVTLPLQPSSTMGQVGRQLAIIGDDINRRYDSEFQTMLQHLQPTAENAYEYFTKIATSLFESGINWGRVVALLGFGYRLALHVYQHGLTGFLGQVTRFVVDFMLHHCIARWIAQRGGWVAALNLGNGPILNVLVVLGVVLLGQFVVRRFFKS
Target,NP40-soluble protein abundance (concentration: 1mM),NP40-soluble protein abundance (concentration: 2mM),NP40-soluble protein abundance (concentration: 4mM),NP40-soluble protein abundance (concentration: 6mM),NP40-soluble protein abundance (concentration: 8mM),NP40-soluble protein abundance (concentration: 10mM)
UniProt Q3KQU3|Q3KQU3-4,1.08 ± 0.1,1.03 ± 0.11,1.09 ± 0.13,1.13 ± 0.26,1.1 ± 0.16,1.14 ± 0.13
UniProt Q86X83|Q86X83-2,1.01 ± 0.038,0.975 ± 0.011,0.963 ± 0.024,0.927 ± 0.022,0.956 ± 0.048,0.971 ± 0.021
UniProt Q86X95,0.964 ± 0.013,0.935 ± 0.061,0.9643 ± 0.008,0.949 ± 0.026,0.935 ± 0.0096,0.913 ± 0.02
CIRBP (UniProt Q14011),0.999 ± 0.062,1.02 ± 0.029,1.04 ± 0.033,1.1 ± 0.061,1.09 ± 0.051,1.1 ± 0.025
DHX9 (UniProt Q08211),1.24 ± 0.071,1.29 ± 0.043,1.49 ± 0.03,1.55 ± 0.024,1.88 ± 0.091,1.95 ± 0.15
UniProt Q86VR2,0.91 ± 0.084,0.941 ± 0.088,0.925 ± 0.11,0.869 ± 0.037,0.906 ± 0.064,0.943 ± 0.052
UniProt Q6IN85,1.03 ± 0.066,0.979 ± 0.042,0.946 ± 0.041,0.991 ± 0.048,0.956 ± 0.047,0.935 ± 0.08
UniProt Q86Y01,0.964 ± 0.033,1.05 ± 0.022,1.12 ± 0.065,1.05 ± 0.088,1.09 ± 0.012,1.15 ± 0.1
UniProt Q86UT6|Q86UT6-2,1.03 ± 0.027,1.081 ± 0.0018,0.99 ± 0.06,1.01 ± 0.18,1.02 ± 0.14,1.03 ± 0.12
AUH (UniProt Q13825),0.96 ± 0.062,0.979 ± 0.049,0.967 ± 0.035,0.93 ± 0.082,0.96 ± 0.055,0.973 ± 0.036
ZNF672 (UniProt Q499Z4),0.994 ± 0.061,1.07 ± 0.0039,1 ± 0.089,0.93 ± 0.078,0.996 ± 0.047,0.995 ± 0.016
TRIM14 (UniProt Q14142),1.08 ± 0.044,1.05 ± 0.037,1.13 ± 0.088,1.1 ± 0.083,1.17 ± 0.067,1.27 ± 0.2
UniProt Q16611|Q16611-2,1.01 ± 0.036,0.985 ± 0.023,1.02 ± 0.09,1.05 ± 0.045,0.997 ± 0.077,0.993 ± 0.087
ZC3H12A (UniProt Q5D1E8),0.982 ± 0.088,1.05 ± 0.089,0.988 ± 0.11,1.02 ± 0.085,1.02 ± 0.084,0.943 ± 0.11
PRPF4B (UniProt Q13523),1.29 ± 0.015,1.329 ± 0.011,1.46 ± 0.018,1.6 ± 0.061,1.68 ± 0.041,1.8 ± 0.022
EFTUD2 (UniProt Q15029),1.12 ± 0.04,1.16 ± 0.047,1.21 ± 0.047,1.26 ± 0.075,1.41 ± 0.056,1.42 ± 0.12
KBTBD2 (UniProt Q8IY47),1.14 ± 0.13,1.11 ± 0.027,1.15 ± 0.07,1.05 ± 0.044,1.16 ± 0.13,1.08 ± 0.026
SMC5 (UniProt Q8IY18),1.02 ± 0.026,1.02 ± 0.013,1.02 ± 0.02,1.04 ± 0.02,1.04 ± 0.016,1.04 ± 0.017
